Screening results deposited in PubChem by several laboratories.
ALR inh – inhibitors of human ALR sulfhydryl oxidase, primary screen, biochemical, H2O2 detection, HRP-luminol luminescence, single point; FAD-linked sulfhydryl oxidase ALR (Homo sapiens), P55789; purified ALR, DTT oxidation; inhibition, % (concentration not given with the values); 290,000 tested, 3.8% active; AID 485317, 2010;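 active = mean replicate inhibition above about 79%, with every replicate also reaching it, limit read from the data; inconclusive = only one of the two criteria met; inactive = mean below limit and not every replicate reaching it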
Target sequence (P55789 whole entry, looked up): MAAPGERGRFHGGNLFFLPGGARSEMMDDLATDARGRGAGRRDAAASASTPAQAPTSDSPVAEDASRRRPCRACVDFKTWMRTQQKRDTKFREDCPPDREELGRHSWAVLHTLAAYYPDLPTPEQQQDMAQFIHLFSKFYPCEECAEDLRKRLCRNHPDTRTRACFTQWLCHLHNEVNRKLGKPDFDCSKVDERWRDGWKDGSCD
HDAC3 inh – HDAC3 deacetylase inhibitors, primary screen, biochemical, fluorescence, cell-free homogeneous; Histone deacetylase 3 (Homo sapiens), O15379; recombinant HDAC3, fluorogenic peptide/trypsin coupled; inhibition, % at 8.3 µM; 320,000 tested, 0.15% active; in the data active = inhibition above about 26%, passing the limit was not always enough; inconclusive = no clear call, values can overlap the other calls
GC-B act – human GC-B receptor activators, primary screen, HEK293 GC-B cells, cGMP TR-FRET, EC30 CNP. Atrial natriuretic peptide receptor 2 (Homo sapiens), P20594. 0% at EC30 CNP, 100% saturating CNP. activation, % at 10 µM. 370,000 tested, 0.11% active;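 active = activation at 10 µM reaching about 35% in either raw or pattern-adjusted values, limit read from the data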
GC-A act – GC-A stimulated cGMP production enhancers – HEK293 GC-A cells, cGMP TR-FRET, EC30 ANP, primary screen. Atrial natriuretic peptide receptor 1 (Homo sapiens), P16066. 0% at EC30 ANP, 100% saturating ANP. activation, % at 10 µM. 370,000 tested, 0.14% active. AID 1671463, 2021; in the data active = activation above about 40%
Numbers stand for hits; . = inactive; ? = inconclusive; / = not tested or not shown. The sample as a whole holds a higher share of hits than the screen did.

SMILES | ALR inh | HDAC3 inh | GC-B act | GC-A act
CC1CCN(C(=O)COc2ccc(Nc3ccccc3)cc2)CC1 | 88 | . | . | .
CN(Cc1ccc(F)cc1)C(=O)CN1C(=O)C2(OCCCO2)c2ccccc21 | / | / | . | .
COc1cc(OC)c(C2CC(=O)N3CN(c4ccccc4C)CSC3=C2C#N)cc1OC (centres undefined) | . | . | . | .
Cn1c(-c2cccc([N+](=O)[O-])c2)cnc1NCc1ccc(C#N)cc1 | 99 | . | . | .
C#CCOCCOCCOCCNc1nc(N2CCN(C(=O)[C@H](CC(N)=O)n3cc(C(N)[C@H](C)CC)nn3)CC2)nc(N2CCN(C(=O)[C@H](CC(N)=O)n3cc(C(N)[C@@H](C)CC)nn3)CC2)n1 (some centres undefined) | . | . | . | .
CNC(=O)[C@H]1O[C@@H](n2cnc3c(NCc4cccc(I)c4)ncnc32)[C@H](O)[C@@H]1O | 82 | . | . | .
CN1C2=N[C@@H](c3ccc4ccccc4c3)CC(=O)N2/C(=C\c2ccccc2)[C@H]1c1ccccc1 | / | / | . | .
COc1ccc(CNC(=O)CS(=O)Cc2nc(-c3ccc(C)cc3)oc2C)cc1 (centres undefined) | 99 | . | . | .
CCN1CCN(C(=O)CS(=O)Cc2nc(-c3cccc(C)c3)oc2C)CC1 (centres undefined) | 99 | . | . | .
COC(=O)c1ccc(NC(=O)Cn2nc(C(=O)Nc3ccc(C)cc3)ccc2=O)cc1 | . | . | . | .
O=C(CSc1n[nH]c(-c2ccco2)n1)Nc1sc2c(c1C(=O)Nc1ccccc1)CCCC2 | 98 | . | . | .
COc1ccc([C@H]2CC(=O)C=C(c3ccc(C)c4ccccc34)C2)cc1 | . | . | . | .
CC(=O)/C(N)=N/Nc1cccc(Cl)c1 | 98.8 | . | . | .
O=C(NCC(c1cccnc1)N1CCN(c2ccc(F)cc2)CC1)c1ccc(F)cc1 (centres undefined) | 98 | . | . | .
CCCCc1ccc(NC(=O)CSc2nc(=O)n(CCCN3CCOCC3)c3c2CCC3)cc1 | 99.0 | . | . | .
CN1CCN(/N=C/c2ccc(N(c3ccccc3)c3ccccc3)cc2)CC1 | 96 | . | . | .
O=C(Cc1ccc(-n2c(=O)c3ccccc3n(Cc3ccccc3F)c2=O)cc1)NCC1CCCO1 (centres undefined) | . | . | . | .
CCOC(=O)N1CCN(C(=O)CS(=O)Cc2nc(-c3ccc(OC)c(OC)c3)oc2C)CC1 (centres undefined) | 99 | . | . | .
O=C(CCN1CCN(c2ccc([N+](=O)[O-])cc2)CC1)c1ccc(Cl)cc1 | . | . | . | 63
Cc1cc(C)nc(N2CCCC(C(=O)NCc3ccccc3F)C2)n1 (centres undefined) | . | ? | . | .
O=C(O)CCn1c2c(c3ccccc31)CCCC2 | 99 | . | . | .
CCCC(=O)Nc1nc(-c2ccc(Cl)s2)cs1 | / | . | . | 55
CC(=O)C(Sc1nccc(-c2cccs2)n1)C(C)=O | 98 | . | . | .
Cc1ccc2nc(NCCCO)[nH]c2c1 | 97 | . | . | .
COc1ccc(OCc2cc(-c3ccc(Cl)cc3)no2)cc1 | . | . | . | .
SMILES | ALR inh | HDAC3 inh | GC-B act | GC-A act
CCCN1CCC(=O)N([C@H](CSc2ccc(OC)cc2)CC(C)C)CC1 | 99 | . | . | .
Cc1ccc(C)c(NC(=O)CSc2c(C)n[nH]c2C)c1 | 95.9 | . | . | .
CC(=O)NC1CC2CCCC(C1)N2C(=O)Nc1c(C)cccc1C (centres undefined) | / | / | . | .
CC(=O)N1CCN(c2ccc(NCc3ccc(C)s3)cc2)CC1 | 99 | . | . | .
Cc1ccc(C(=O)NC(=C(Cl)Cl)S(=O)(=O)c2ccc(Cl)cc2)cc1 | . | . | . | .
COc1ccccc1CN(C)C(=O)COC(=O)c1ccc(Cl)nc1 | . | . | . | .
COc1ccc(NC(=O)NNC(=O)C(C)Oc2ccc3ccccc3c2)cc1 (centres undefined) | . | . | . | .
CCn1cc(C(=O)NCCC(C)C)c(=O)c2cc(F)c(N3CCN(C)CC3)cc21 | . | . | . | .
CCNC(=S)N1N=C2c3ccccc3CCC2C1c1ccc(F)cc1 (centres undefined) | . | . | . | .
Cc1ccc(C(=O)NC(Cc2cccc(C(F)(F)F)c2)C(=O)O)cc1 (centres undefined) | / | / | . | .
NCC(O)CN(c1ccccc1)c1ccccc1 (centres undefined) | 99 | . | . | .
Cc1ccc(CSC2=NCCN2C(=O)c2ccc([N+](=O)[O-])cc2)cc1 | . | . | . | .
COc1cc(/C=N/NC(=O)CCN2CCN(Cc3ccccc3)CC2)cc(OC)c1OC | / | . | . | .
CC(C)(Cc1cccc(CC(C)(C)C(=O)O)c1)C(=O)O | . | . | . | .
COCC(=O)N(c1ccc(C(C)(C)C)cc1)C(C(=O)NC(C)(C)C)c1cccnc1 (centres undefined) | / | / | . | .
O=C(Oc1ccc(Cl)cc1N1C(=O)CCC1=O)c1ccco1 | . | 34 | . | .
Fc1ccc(-n2c(-c3ccco3)n[nH]c2=S)cc1 | . | . | . | .
Cc1n[nH]c(=S)n1-c1cccc(Cl)c1 | 94 | . | . | .
Cc1c(C(=O)O)cccc1-n1c(C)cc(/C=C(/C#N)C(=O)NCc2ccccc2)c1C | . | . | . | .
COc1ccc(C2CC(=O)N3CN(c4ccccc4F)CSC3=C2C#N)cc1OC (centres undefined) | . | . | . | .
Cc1ccc(NC2CCCN(C(=O)CN3C(=O)c4ccccc4C3=O)C2)cc1C (centres undefined) | 93 | . | . | .
CC(=O)Nc1ccc(S(=O)(=O)N(C)c2ccc(O)cc2)cc1 | 98 | . | . | .
Cc1cc(C(=O)COc2ccc3ccc(=O)oc3c2)c(C)n1Cc1cccs1 | 88 | . | . | .
Cc1ccnc(NC(=O)CNC(=O)c2ccccc2Br)c1 | . | . | . | .
COc1cc(/C=N/NC(=O)CCN2CCN(c3ccccc3)CC2)cc(OC)c1OC | 93 | . | . | .
SMILES | ALR inh | HDAC3 inh | GC-B act | GC-A act
COc1ccc2[nH]c(CN3CCC(CO)(CCOc4ccccc4)CC3)c(C)c2c1 | . | . | . | .
C=Cc1ccc(C(=O)NC2CCCN(Cc3ccccc3F)C2)cc1 (centres undefined) | . | . | . | .
O=S(=O)(Nc1ccc(N2CCOCC2)cc1)c1cccs1 | 98 | . | . | .
Cc1ccc(C(=O)CCNc2ccccc2)o1 | 97.5 | . | . | .
NS(=O)(=O)c1ccc(CNS(=O)(=O)c2cccc3nonc23)cc1 | . | . | . | .
Cc1cccc(-c2nc(CS(=O)CC(=O)N3CC(C)CC(C)C3)c(C)o2)c1 (centres undefined) | 96 | . | . | .
COc1cc(C(=O)Nc2sc3c(c2C(=O)NCc2ccco2)CCCC3)cc(OC)c1OC | . | . | 41 | .
O=C(CSc1nc2ccccc2[nH]1)NN=Cc1ccccc1C(=O)O | / | / | . | .
Cc1cccc(-n2c(C)n[nH]c2=S)c1C | 77 | . | . | .
O=C(c1ccco1)N1CCN(c2ccc(F)cc2)CC1 | . | . | . | .
